Test results as given in PubChem BioAssay AID492993 (Johns Hopkins Ion Channel Center, 2010).
About 200 (4.1%) of roughly 4,900 compounds were called active.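 How the source made its calls: active means thallium signal drop more than 5 SD beyond the mean of the no-compound control wells, seen in both duplicate plates; inactive means the rest.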 The list is a sample of the results.

What follows are molecules tested against Inward rectifier potassium channel 2 (Mus musculus) (UniProt P35561) (assay: off-target Kir2.1 potassium flux block – cell-based, HEK293, thallium flux, selectivity assay for KCNK9 modulator project, confirmation (AID 492993;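 on inhibition: signal is fluorescence rise after thallium addition divided by baseline fluorescence; plate controls were assay buffer only for no effect and full block by chlorpromazine control for full effect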)). Details: Kir2.1 cells, FluxOR thallium flux fluorescence, at 10 µM; hits give high values.
Sequence of Inward rectifier potassium channel 2 (Mus musculus) (P35561 whole entry, looked up): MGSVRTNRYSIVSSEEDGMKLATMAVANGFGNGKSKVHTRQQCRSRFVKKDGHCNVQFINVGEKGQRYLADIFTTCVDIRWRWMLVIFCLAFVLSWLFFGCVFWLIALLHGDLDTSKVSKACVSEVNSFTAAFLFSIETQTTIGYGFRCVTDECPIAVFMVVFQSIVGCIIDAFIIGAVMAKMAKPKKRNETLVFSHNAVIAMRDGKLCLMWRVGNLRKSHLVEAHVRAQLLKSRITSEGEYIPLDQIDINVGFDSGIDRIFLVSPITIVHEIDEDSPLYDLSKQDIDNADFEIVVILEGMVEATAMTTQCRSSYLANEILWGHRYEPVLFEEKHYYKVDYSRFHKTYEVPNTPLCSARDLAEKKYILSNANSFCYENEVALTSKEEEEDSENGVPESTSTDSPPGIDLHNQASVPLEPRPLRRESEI
With `Cc1[nH]c2ccccc2c1CCN(Cc1cccs1)C(=S)NC(C)(C)C` the inhibition was “inactive”. With `CCOC(=O)C1=C(C)Nc2sc(C(=O)c3ccc(Br)cc3)c(N)c2C1c1ccc(C(=O)OC)cc1` (centres undefined) the inhibition was “inactive”. For `COC(=O)C1=C(Nc2ccc(C)cc2)C=C(C)C(C(=O)OC)C1c1ccc(F)cc1` (centres undefined), the inhibition was “inactive”. In the case of `CCCC1=Nc2cc(C(=O)NCc3ccco3)ccc2Sc2ccccc21`, the inhibition is reported as “inactive”. For `Cc1nc(N2CCN(c3ccccn3)CC2)c2c(C)c(C(=O)Nc3ccc(F)c(Cl)c3)sc2n1`, the inhibition was “inactive”. `CC1(C)CC(=O)CC2(C1)NCC(c1ccccc1Cl)c1c2[nH]c2ccccc12` (centres undefined) was tested, and the inhibition was “inactive”. `Cc1nn(CC(=O)Nc2nc3ccccc3s2)c(C)c1[N+](=O)[O-]` was tested, and the inhibition was “inactive”. With `Cc1cccc(N2CCN(C(=O)c3cccc(S(=O)(=O)N4CCc5ccccc5C4)c3)CC2C)c1` (centres undefined) the inhibition was “inactive”. For `CCOC(=O)[C@@H]1[C@H]2COc3ccc(Br)cc3[C@H]2N2C(=O)N(c3ccc(Cl)cc3)C(=O)[C@@]12C`, the inhibition was “inactive”. For `CCOC(=O)c1c(NC(=O)CSc2cn(CC)c3ccccc23)sc2c1CCC2`, the inhibition was “inactive”. In the case of `COc1ccccc1NC(=O)CSc1nc2sc(C)c(C)c2c(=O)n1Cc1ccco1`, the inhibition is reported as “inactive”. With `CCOc1ccccc1NC(=O)C1CCCN(S(=O)(=O)c2ccccc2)C1` (centres undefined) the inhibition was “inactive”. `COc1cccc(OC)c1C(=O)Nc1sc2c(c1C(N)=O)CCCC2` was tested, and the inhibition was “inactive”. `O=C(Nc1ccc2c(c1)CCC2)c1cccc(S(=O)(=O)Nc2ccccc2Cl)c1` was tested, and the inhibition was “inactive”. With `Cc1cc(C)cc(NC(=O)CSCc2cnn(-c3ccccc3)c2-n2cccc2)c1` the inhibition was 43% (active). For `COc1ccccc1C(c1nnnn1C(C)(C)C)N1CCN(Cc2ccccc2)CC1` (centres undefined), the inhibition was “inactive”. In the case of `CCCCCCCCCCOC(=O)Cn1c(COc2cccc(OC)c2)[n+](C)c2ccccc21`, the inhibition is reported as 70% (active). For `Cc1ccc(Cn2ccc(NC(=O)c3cc(C(C)C)on3)n2)cc1`, the inhibition was “inactive”. In the case of `Cc1ccc(OS(=O)(=O)c2ccc(-c3csc(C)n3)s2)c(C)c1`, the inhibition is reported as “inactive”. For `COc1ccc(C2CC(c3cccs3)=Nc3ccccc3S2)cc1OC` (centres undefined), the inhibition was “inactive”. `COc1cccc(-c2cnc(OC(C)(C)C)nc2OC(C)(C)C)c1` was tested, and the inhibition was “inactive”. In the case of `COc1ccc(-c2noc(CSc3ccc(C)cc3)n2)cc1`, the inhibition is reported as “inactive”. With `CN(C)c1ccc(C(CNC(=O)c2ccc(F)cc2)c2c[nH]c3ccccc23)cc1` (centres undefined) the inhibition was “inactive”. `O=C(C[C@H]1C(=O)N(c2ccc(F)c(F)c2)C[C@@H]1Cc1ccccc1)Nc1ccccc1` was tested, and the inhibition was “inactive”. For `Clc1ccc(COn2c(-c3ccc(Cl)cc3Cl)nc3ncccc32)cc1`, the inhibition was “inactive”. For `O=C(Nn1c(SCc2ccc([N+](=O)[O-])cc2)nc2ccccc2c1=O)c1ccc(F)cc1`, the inhibition was “inactive”. In the case of `CCCN1C(=O)C(Cc2nc3ccccc3c(=O)n2-c2ccccc2)c2cc(C)ccc21` (centres undefined), the inhibition is reported as “inactive”. In the case of `O=C(NCCc1ccccc1)c1ccc2c(c1)N(Cc1ccccc1)CCS2`, the inhibition is reported as “inactive”. With `CC1=C/C(=N\OS(=O)(=O)c2ccccc2)C=CC1=O` the inhibition was “inactive”. For `CCN(C(=O)COc1ccc(C(=O)c2ccccc2)cc1)c1ccccc1`, the inhibition was “inactive”. With `COc1ccc(C2Nc3ccccc3C(=O)N2Cc2ccccc2)cc1Cn1nnc2ccccc21` (centres undefined) the inhibition was “inactive”. `CN(CCC(=O)Nc1cc(S(=O)(=O)N(C)C)ccc1Cl)CC(=O)Nc1ccc(F)cc1` was tested, and the inhibition was “inactive”. For `C[C@@]12C(=O)N(c3cccc(Br)c3)C(=O)N1[C@H](c1ccc(Cl)cc1)[C@@H]1C(=O)N(C3CCCCC3)C(=O)[C@@H]12`, the inhibition was “inactive”. With `O=S(=O)(c1ccc(F)cc1)N1CCN(Cc2ccccc2C(F)(F)F)CC1` the inhibition was “inactive”. With `CCCCCCCCCCOC(=O)Cn1c(COc2ccc(C)cc2)[n+](C)c2ccccc21` the inhibition was 60.5% (active). With `O=C1c2ccccc2S(=O)(=O)N1CC(O)Cn1c2ccccc2c2ccccc21` (centres undefined) the inhibition was “inactive”. For `COc1ccc(C(=O)Nc2ccccc2C(=O)N/N=C/c2ccccc2OC)cc1`, the inhibition was “inactive”. For `Cc1cc(Cl)ccc1C(=O)C1CCCN(C(=O)CCN2CCCO2)C1` (centres undefined), the inhibition was “inactive”. With `CCOc1ccc(CN(Cc2ccco2)C(c2cccs2)c2nnnn2C(C)(C)C)cc1` (centres undefined) the inhibition was “inactive”. For `CCc1cccc(C)c1N(C(=O)Cn1c(CO)nc2ccccc21)C(C)COC` (centres undefined), the inhibition was “inactive”. With `Clc1ccc(Cl)c(Oc2ccc(Oc3nc(Cl)ccc3Cl)cc2)n1` the inhibition was “inactive”. For `Cc1csc(Nc2ccc(Cl)cc2)[n+]1-c1ccc(Cl)cc1`, the inhibition was “inactive”. `O=C(NNc1ccccc1Cl)C(O)(c1cccc(C(F)(F)F)c1)c1cccc(C(F)(F)F)c1` was tested, and the inhibition was “inactive”. For `COc1cc(Cl)ccc1OCc1cc(C(=O)N2CC[C@@H]3CCCC[C@H]3C2)no1`, the inhibition was “inactive”. In the case of `COc1ccc(-c2oc(/N=C/N3CCCC3)c(C#N)c2-c2ccc(OC)cc2)cc1`, the inhibition is reported as “inactive”. With `COc1cccc(-c2nn(C)c3sc(C(=O)N4CCN(c5ccccc5)CC4)cc23)c1` the inhibition was “inactive”. For `CCN(CC)S(=O)(=O)c1ccc(N(C)Cc2ccc(C(F)(F)F)cc2)nc1`, the inhibition was “inactive”. With `O=C(/C=C/NNC(=O)c1cccc(Br)c1)c1ccccc1` the inhibition was “inactive”. In the case of `CCc1ccccc1NC(=O)/C(=C/c1ccccc1)c1ccccc1`, the inhibition is reported as “inactive”. In the case of `O=C(COC(=O)c1c2c(nc3ccccc13)CCCC2)c1ccc(Br)s1`, the inhibition is reported as “inactive”. In the case of `Cc1ccc2c(c1)N(C(=O)CCC(=O)N1CCc3ccccc3C1)CCO2`, the inhibition is reported as “inactive”. For `COc1cccc(C(=O)NCCSc2ccc(Br)cc2)c1`, the inhibition was “inactive”. `COc1ccc(NC(=O)CN(C)CC(=O)Nc2cccc(C(F)(F)F)c2)cc1` was tested, and the inhibition was “inactive”. `CCCSc1nc(NCc2ccco2)c2c3c(sc2n1)COC(C)(CC)C3` (centres undefined) was tested, and the inhibition was “inactive”. In the case of `Cc1ccc(C2=Nc3c(ccc4ccccc34)C(c3ccncc3)=NN2)cc1`, the inhibition is reported as “inactive”. With `COc1cc(Cl)c(C)cc1NC(=O)CSc1nnc(-c2ccco2)n1CC(C)C` the inhibition was “inactive”. For `COc1ccc2c(c1)C(c1cccs1)=NNC(c1cccnc1)=N2`, the inhibition was “inactive”. In the case of `Cc1ccccc1N1CCN(Cc2nc(Cc3ccccc3F)no2)CC1`, the inhibition is reported as “inactive”. For `Cc1cc2ccccn2c1C(=O)c1cccc(F)c1`, the inhibition was “inactive”. With `Cc1ccc(OCc2cc(C(=O)N(C)CCc3ccccc3)no2)cc1C` the inhibition was “inactive”. For `CCC(c1nnnn1Cc1ccco1)N(CCc1ccccc1)Cc1cc2cccc(C)c2[nH]c1=O` (centres undefined), the inhibition was “inactive”. In the case of `COC(=O)Cn1cnc2scc(-c3ccc(C)c(C)c3)c2c1=O`, the inhibition is reported as “inactive”. In the case of `Cc1ccc(NC(=O)c2cc([N+](=O)[O-])ccc2Cl)c(O)c1`, the inhibition is reported as “inactive”. `COc1ccc(-c2nc(CCNC(=O)c3ccc(Br)o3)cs2)cc1` was tested, and the inhibition was “inactive”. In the case of `CCOC(=O)CSc1nc2c(sc(=S)n2CCc2ccccc2)c(=O)n1Cc1ccco1`, the inhibition is reported as “inactive”. For `CC(C)(C)SCCSC1=CC(=O)CC(c2ccccc2)C1` (centres undefined), the inhibition was “inactive”. With `Oc1ccc(/C=N/Nc2nc(-c3ccccc3F)nc3ccccc23)c(O)c1` the inhibition was “inactive”. `COc1cccc(COc2ccc(N(C)S(=O)(=O)c3ccccc3)cc2)c1` was tested, and the inhibition was “inactive”. For `CC1CCN(C(=O)c2ccc(CSc3ccc(Cl)cc3)cc2)CC1`, the inhibition was “inactive”. For `CCCCn1ccnc1C(=O)c1cccc(S(=O)(=O)N2c3ccccc3CC2C)c1` (centres undefined), the inhibition was “inactive”. In the case of `COc1ccc(CCNC(=O)c2ccccc2OCc2ccccc2)cc1`, the inhibition is reported as 54.5% (active). For `COCCN(C(=S)Nc1cccc(Cl)c1C)C(C)c1ccco1` (centres undefined), the inhibition was “inactive”. For `CC(C)C(=O)Nc1cccc(NC(=S)NC(=O)C(c2ccccc2)c2ccccc2)c1`, the inhibition was “inactive”. For `O=C(Oc1ccc(Br)cc1C(=S)N1CCOCC1)c1cccc([N+](=O)[O-])c1`, the inhibition was “inactive”. With `CCCCCC(O)c1cccc(OCc2ccc3ccccc3n2)c1` (centres undefined) the inhibition was 70.5% (active). With `Cc1ccc(C)c(NC(=S)NNC(=S)Nc2ccc(C(C)C)cc2)c1` the inhibition was “inactive”. With `CC(C)(C)NC(=O)NC(=O)CN1CCC(Cc2ccccc2)CC1` the inhibition was “inactive”. In the case of `c1ccc(C(c2ccccc2)N2CCN(Cc3nnnn3C3CCCCC3)CC2)cc1`, the inhibition is reported as “inactive”. With `Cc1cc(C)cc(OCC(=O)Nc2cc(NC(=O)COc3cc(C)cc(C)c3)cc(C(=O)O)c2)c1` the inhibition was “inactive”. `COc1cccc2sc(NNC(=O)c3nc4ccccc4s3)nc12` was tested, and the inhibition was “inactive”. `COc1ccc(OC)c(C(=O)c2coc3ccc(OC)cc23)c1` was tested, and the inhibition was “inactive”. In the case of `CC(C)(C)C1CCC(C(=O)NCC(c2cccs2)N2CCOCC2)CC1` (centres undefined), the inhibition is reported as “inactive”. For `COc1ccc(C(C)=O)cc1COc1ccc(Cl)c(C)c1`, the inhibition was “inactive”. With `COc1ccccc1N1CCN(c2ncnc3sc(C)c(-c4ccccc4)c23)CC1` the inhibition was “inactive”. For `Cc1c(C(=O)Nc2ccccn2)oc2ccc(Br)cc12`, the inhibition was “inactive”. In the case of `Cc1ccc(C(=O)/C=C/c2c(C)nn(-c3ccccc3)c2Cl)cc1`, the inhibition is reported as “inactive”. For `O=[N+]([O-])c1ccc(N2CCN(CC(O)COc3ccccc3)CC2)cc1` (centres undefined), the inhibition was “inactive”. With `CCOc1ccc(OCc2ccc(C(=O)Nc3cccc(C)n3)o2)cc1` the inhibition was “inactive”. `Cc1ccc(S(=O)(=O)N2CCN(C(=O)COC(=O)c3c(C)cc(C)cc3C)CC2)c(C)c1` was tested, and the inhibition was “inactive”. With `O=C(Nc1ccc(S(=O)(=O)N2CCCCC2)cc1)C1CCN(C(=O)c2ccc(F)cc2)CC1` the inhibition was “inactive”. `O=c1cc(CN2CCN(c3cccc(Cl)c3)CC2)c2cc3c(cc2o1)CCCC3` was tested, and the inhibition was “inactive”. In the case of `Cc1cc(C=O)c(C)n1-c1ccc(NC2CCCCC2)c([N+](=O)[O-])c1`, the inhibition is reported as “inactive”. `Cc1ccc(C(=O)c2c(NC(=O)c3ccccc3)sc(C)c2C)cc1` was tested, and the inhibition was “inactive”. In the case of `COC(=O)c1cc(NC2c3ccccc3C(=O)N2c2ccc(Cl)cn2)cc(C(=O)OC)c1` (centres undefined), the inhibition is reported as “inactive”. `COc1ccc(Nc2ncnc3sc(-c4ccccc4)cc23)c(OC)c1` was tested, and the inhibition was “inactive”. With `O=C1CC(c2ccccc2)=NN1c1ccc([N+](=O)[O-])cc1` the inhibition was “inactive”. In the case of `O=C1N=C2SCCN2/C1=C\c1c(Cl)cccc1Cl`, the inhibition is reported as “inactive”. For `CCOC(=O)C(C)Sc1nc2ccccc2c(=O)n1CC1CCCCC1` (centres undefined), the inhibition was “inactive”. With `O=C(Nc1cc(Cl)cc(Cl)c1)C(NCCCO)c1ccccc1` (centres undefined) the inhibition was “inactive”. With `O=C(COC(=O)c1ccccc1)Nc1ccccc1Sc1ccccc1` the inhibition was “inactive”. For `CCC/C=C(\CCC)C(NC(=O)Cc1ccccc1)c1ccc(C(=O)OC)cc1` (centres undefined), the inhibition was “inactive”. `O=C(CC(NC(=O)c1ccccc1)c1ccccc1)Nc1ccc(F)c(F)c1` (centres undefined) was tested, and the inhibition was “inactive”. With `CCCCC(=O)Nc1ccccc1N1CCN(c2ccc(F)cc2)CC1` the inhibition was “inactive”. `COc1ccc(C(=O)C2CCCN(Cc3ccc4nonc4c3)C2)c(C)c1` (centres undefined) was tested, and the inhibition was “inactive”. In the case of `Cc1cccc(NC(=O)N(Cc2cc3cc(C)cc(C)c3[nH]c2=O)CC2COCCO2)c1` (centres undefined), the inhibition is reported as “inactive”. `CCCC(=O)n1nc(NCc2ccc(OC)cc2)nc1NCc1ccc(OC)cc1` was tested, and the inhibition was “inactive”. For `Cc1ccc(N2CCN(S(=O)(=O)c3ccc(F)cc3)CC2)c(C)c1`, the inhibition was “inactive”. `COc1cc(NC(=S)NCCSc2ccc(C)cc2)cc(OC)c1` was tested, and the inhibition was “inactive”. `Brc1ccc(C2CC(c3ccccc3)=Nc3ccccc3N2)cc1` (centres undefined) was tested, and the inhibition was “inactive”.
